Assay results: PubChem BioAssay AID485314 (National Center for Advancing Translational Sciences (NCATS), 2010)
Hit rate of the full screen: of about 340,000 compounds, about 4,500 (1.3%) were called active. Another 5% or so got no clear call; they are omitted. This is one part of a sample in which actives are shown more often than they occur. Calls come from the whole dose curve; as a rule, active = well fitted inhibition curve with a large enough effect; inconclusive = small, poorly fitted or top-dose-only effect, or another doubt; inactive = no such curve, though single readings can be large or run the other way.

Each compound was assayed against DNA polymerase beta (Homo sapiens) (UniProt P06746) (assay: qHTS Assay for Inhibitors of DNA Polymerase Beta). Conditions: Pol beta primer extension/strand displacement, fluorescence kinetic; series mostly up to 114 µM.
From the text: The base excision repair system in human cells is a target for therapeutic modulation of the response to irradiation treatment and DNA-damaging drugs. A key enzyme in this system is the bi-functional DNA polymerase known as DNA polymerase Beta (Pol Beta). The following is a homogeneous kinetic assay to study the primer extension and strand-displacement reaction catalyzed by pol beta.
A stepwise description of the 1536-well assay is shown in next Table. Three microliters of reagents (buffer in column 3 and 4 as negative control and 10 nM Pol beta in columns 1, 2, and 5-48) was dispensed into 1,536-well black solid-bottomed plate. Compounds (23 nL) were transferred via Kalypsys pin tool equipped with 1536-pin array (10 nL slotted pins, V&P Scientific, San Diego, CA). The plates were incubated for 15 min at room temperature, and 1 uL substrate (50 nM final concentration) were added to start the reaction and immediately read at 0 min read on Viewlux reader. The plate were further incubated for 10 min at room temperature, and then read on Viewlux again. Throughout the screen, reagent bottle and all liquid lines were chilled and made light-tight to minimize reagent degradation. All screening operations were performed on a fully integrated robotic system (Kalypsys, San Diego, CA) containing one RX-130 and two RX-90 anthropomorphic robotic arms (Staubli, Duncan, SC). Library plates were screened starting from the lowest and proceeding to the highest concentration, and a double-dipping step of the highest concentration was required to access higher concentrations of compounds. Vehicle-only plates, with DMSO being pin-transferred to the entire column 5-48 compound area, were inserted uniformly at the beginning and the end of each library in order to monitor for and record any shifts in the background, which can be affected by reagent dispensers or loss in enzyme activity overtime. Screening data were corrected, normalized, and concentration-effect relationships were derived by using publicly-available curve fitting algorithms developed in-house (http://ncgc.nih.gov/pub/openhts). A four parameter Hill equation was fitted to the concentration-response data by minimizing the residual error between the modeled and observed responses.
Potency is the fitted concentration of half-maximal effect.

Potency, active:
O=C(Nc1ccc(S(=O)(=O)Nc2nccs2)cc1)c1cc(-c2ccncc2)nc2ccccc12 15.8 µM
CCc1ccc(NC(=O)C2CCCN2S(=O)(=O)c2ccc3nc(-c4ccccc4)[nH]c3c2)cc1 (stereo not drawn) 12.6 µM
CC1=CCC2C(=O)N(c3cccc(C(=O)NC(C)c4ccccc4)c3)C(=O)C2C1 (stereo not drawn) 39.8 µM
N#Cc1ccccc1CN1C(=O)S/C(=C/c2cccn2-c2cccc(C(=O)O)c2)C1=O 11.2 µM
O=C(O)C(c1ccccc1)N1C(=O)/C(=C\c2ccc(-c3cccc(Cl)c3)o2)SC1=S (stereo not drawn) 50.1 µM

Potency, inactive:
O=C(NCCc1ccccc1)c1ccc2c(c1)N(Cc1ccc(F)cc1)C(=O)c1ccccc1S2(=O)=O
O=C(N/N=C/c1ccco1)c1csc2c1CCCC2
O=C(NC1CCCCC1)C1CCCN(S(=O)(=O)c2ccc(Br)s2)C1 (stereo not drawn)
O=C(Nc1nc2c(s1)CCCC2)c1ccccc1F
Cc1ccc(CSc2nc3cccnc3n2Cc2ccc(C(=O)NC3CC3)cc2)cc1
CCc1ccccc1NC(=O)Cn1c(=O)n(-c2cccc(C)c2)c(=O)c2c1c1cc(OC)ccc1n2C
CCCn1c2ccccc2c2cnn(CC(=O)N3CCCC(C(=O)OCC)C3)c(=O)c21 (stereo not drawn)
CNc1ccc(-c2nc(-c3ccco3)no2)cc1[N+](=O)[O-]
CCCn1c(NCc2ccc(N(CC)CC)cc2)nc2ccccc21
COc1ccc(C(=O)/C=C/c2cccnc2)c(OC)c1
COc1ccc(Cl)cc1NC(=O)CCC(=O)c1ccc(C)cc1
CCN(CC)C(=O)CSc1nc2ccsc2c(=O)n1Cc1ccccc1Cl
Cc1cccc(-n2c(C)cc(/C=N\NC(=O)c3cccs3)c2C)c1
COc1cccc(C(=O)NC2=NC(c3ccc(N(C)C)cc3)CC(=O)N2)c1 (stereo not drawn)
Cc1nc(SCCOc2ccc(Cl)cc2)[nH]c(=O)c1Cc1ccccc1
COc1cc(OC)cc(C(=O)Nc2c(C(=O)Nc3ccc(F)cc3)oc3ccccc23)c1
O=S(=O)(NCC(c1ccccc1)N1CCc2ccccc21)c1ccccc1 (stereo not drawn)
COc1ccc(CCNc2ncnc3c2cnn3-c2ccc(C)cc2)cc1
COc1cc(OC)cc(C(=O)Nc2cc3nn(-c4ccccc4)nc3cc2Cl)c1
CCOCCn1c(C(C)C)nc2ccccc21
COc1ccc(OC)c(CNC(=O)CN2C(=O)CCn3nc(-c4cn(C)c5ccccc45)cc32)c1
O=C(Cc1c(F)cccc1Cl)Nc1ccc(-n2cnnn2)cc1
Cc1ccc(-c2nc3ccccn3c2Nc2c(C)cccc2C)o1
